Laboratory results taken from ChEMBL document CHEMBL1961873, “Compounds: GSK PKIS; Assays: Nanosyn kinase panel” (2012).
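Also: reported value is the mean inhibition of CK1 gamma-1 kinase activity across replicate measurements.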

Each molecule was assayed against Casein kinase I isoform gamma-1 (Homo sapiens) (UniProt Q9HCP0). Details: at 1 µM.
Chain of Casein kinase I isoform gamma-1 (Homo sapiens) (Q9HCP0 whole entry, looked up, canonical isoform): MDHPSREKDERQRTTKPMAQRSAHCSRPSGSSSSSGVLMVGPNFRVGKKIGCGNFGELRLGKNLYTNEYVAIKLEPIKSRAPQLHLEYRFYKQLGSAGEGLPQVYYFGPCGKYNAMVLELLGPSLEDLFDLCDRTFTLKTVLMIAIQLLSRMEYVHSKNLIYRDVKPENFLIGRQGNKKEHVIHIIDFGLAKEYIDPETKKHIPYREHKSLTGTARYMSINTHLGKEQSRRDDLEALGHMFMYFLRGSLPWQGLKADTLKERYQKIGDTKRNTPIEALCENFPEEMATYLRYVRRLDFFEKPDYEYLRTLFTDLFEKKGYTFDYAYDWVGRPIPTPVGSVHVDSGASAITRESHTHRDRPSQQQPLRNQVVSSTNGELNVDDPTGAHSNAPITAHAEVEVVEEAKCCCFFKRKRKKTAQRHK
In the case of `NC(=O)c1cc(-c2ccncc2)cc(-c2ccccc2)c1N`, the inhibition was 5.37%. For `COc1cc2ncn(-c3cc(OCc4cccs4)c(C(N)=O)s3)c2cc1OC`, the inhibition was -1.01%. `COc1ccc(C2=C(N3CCc4ccccc43)C(=O)NC2=O)cc1` gave an inhibition of 4.09%. Work on `NS(=O)(=O)c1ccc(N/N=C2\C(=O)Nc3ccc(C(=O)NCCCn4ccnc4)cc32)cc1` yielded an inhibition of 10.8%. Molecule `O=C(Nc1n[nH]c2nc(-c3ccc(O)cc3)c(Br)cc12)C1CC1` has an inhibition of 5.67%. `Clc1ccc(CNc2nccc(-c3cnn4ncccc34)n2)cc1` showed an inhibition of 7.72%. `CS(=O)(=O)CCNCc1ccc(-c2ccc3ncnc(Nc4ccc(OCc5ccccc5)c(Br)c4)c3c2)o1` was tested, and the inhibition was -0.07%. Work on `c1ccc(Oc2ccc(Nc3ncc(-c4ccccc4)o3)cc2)cc1` yielded an inhibition of 2.02%. `Cc1ccc(NC(=O)c2ccoc2)cc1-c1ccc(C(=O)NCC2CC2)cc1` was tested, and the inhibition was 3.5%. With `C/C(Nc1ccc(S(N)(=O)=O)cc1)=C1/C(=O)Nc2ccccc21` the inhibition was 6.33%. With `Fc1ccc(-c2c(-c3ccncc3)nc3n2CCS3)cc1` the inhibition was -0.38%. Work on `O=C(Nc1ccc(Oc2ccc3[nH]c(NC(=O)c4ccccc4)nc3c2)cc1)Nc1cc(C(F)(F)F)ccc1F` yielded an inhibition of 2.88%. `O=C1NC(=O)C(c2cccc(Cl)c2)=C1Nc1ccc(Cl)c(C(=O)O)c1` showed an inhibition of 1.79%. In the case of `NS(=O)(=O)c1ccc(Nc2cc(-c3ccc(O)c(F)c3)n[nH]2)cc1`, the inhibition was 0.81%. `COC(=O)Nc1nc2ccc(Sc3ccc(NC(=O)Nc4cc(C(F)(F)F)ccc4F)cc3)cc2[nH]1` showed an inhibition of 0.47%. For `Cc1nnc(-c2ccc(C)c(-c3ccc(C(=O)NCc4ccc(Cl)cc4)cc3)c2)o1`, the inhibition was 2.06%.
